Values joined by “and” are separate entries in the source; they are usually repeats but may differ in a detail not shown here. Identical values can stand only once. Some structures have more than one record in an assay (separate samples or runs), and their calls can disagree. Active and inactive are the calls of the source. Unless noted, the rule behind the calls is not given here.
Columns and labels:
[1] = tested on: Wnt5a (protein binding on small-molecule microarray); test: Wnt5a binders on small-molecule microarray, primary screen, biophysical, 635/667 nm fluorescence (AID 1142); conditions: 635 nm fluorescence, higher = more signal;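 note: fluorescence read at 667 nm with signal to noise per printed feature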
[2] = cell viability in Huh7 cells, primary screen, cytotoxicity control for HCV replication inhibitor project, CellTiter-Glo luminescence, basal, 48 h (AID 1143); conditions: Huh7 HCV replicon, higher = more signal, called active from +8 up or from −8 down;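 note: Huh7 hepatoma cells carrying a hepatitis C replication reporter with no stimulus; test concentration not given here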
[3] = P. aeruginosa biofilm formation inhibitors, primary screen, PAO1 strain, BacTiter-Glo luminescence, LB-PBS (AID 1144); conditions: 12 h, higher = more signal
[4] = CREB reporter modulators without forskolin, primary screen, cell-based, PC12, CRE-LacZ reporter, unstimulated (AID 1145); conditions: no forskolin, luminescence, 4.5 h, higher = more signal, called active from +8 up or from −8 down
[5] = CREB reporter modulators under forskolin, primary screen, cell-based, PC12, CRE-LacZ reporter, forskolin-stimulated (AID 1146); conditions: luminescence, 4.5 h, higher = more signal, called active from +8 up or from −8 down;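 note: PC12 cells with 6xCRE LacZ reporter stimulated by forskolin 10 µM; beta-galactosidase reporter signal reflecting CREB driven transcription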
[6] = target: Streptavidin (Streptomyces avidinii) (UniProt P22629); test: streptavidin binders on small-molecule microarray, primary screen, artefact control for SMM compound annotation, biophysical, 635/667 nm fluorescence (AID 1147); conditions: streptavidin binding, higher = more signal;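 note: signal reflects streptavidin binding to arrayed compounds as a control protein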
[7] = small-molecule binders of probe aInhba, primary screen, biochemical, small-molecule microarray, 635/667 nm fluorescence (AID 1148); conditions: higher = more signal;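 note: score merges 667nm spot fluorescence with signal-to-noise for antibody binding to printed compounds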
Torsin-1A (Homo sapiens) [8] = target: Torsin-1A (Homo sapiens) (UniProt O14656); test: torsin A binders from cell lysate, primary screen, small-molecule microarray, wild-type, 635/667 nm (AID 1149); conditions: COS7 hTOR1A-WT lysate, 635 nm fluorescence, higher = more signal
Torsin-1A (Homo sapiens) [9] = target: Torsin-1A (Homo sapiens) (UniProt O14656); test: small-molecule binders of mutant TOR1A in lysate, primary screen, cell lysate, small-molecule microarray, COS7 lysate, 635/667 nm fluorescence (AID 1150); conditions: COS7 hTOR1A mutant lysate, 635 nm fluorescence, higher = more signal;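 note: score pools 667 nm emission and signal to noise measuring lysate protein binding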
[10] = tested on: Sonic hedgehog protein (Shh); test: small-molecule binders of Shh protein, primary screen, biochemical, small-molecule microarray, 635/667 nm fluorescence (AID 1151); conditions: small-molecule microarray binding, 635 nm fluorescence; higher = more signal;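 note: Shh protein binding to compounds spotted on small-molecule microarray slides; score combines spot fluorescence intensity with signal-to-noise across triplicate slides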

Chain of Streptavidin (Streptomyces avidinii) (P22629 whole entry, looked up): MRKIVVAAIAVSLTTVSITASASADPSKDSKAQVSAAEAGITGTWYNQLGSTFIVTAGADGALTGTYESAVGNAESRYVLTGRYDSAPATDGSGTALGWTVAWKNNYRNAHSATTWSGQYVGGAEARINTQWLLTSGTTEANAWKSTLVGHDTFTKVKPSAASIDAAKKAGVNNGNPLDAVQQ
Chain of Torsin-1A (Homo sapiens) (O14656 whole entry, looked up): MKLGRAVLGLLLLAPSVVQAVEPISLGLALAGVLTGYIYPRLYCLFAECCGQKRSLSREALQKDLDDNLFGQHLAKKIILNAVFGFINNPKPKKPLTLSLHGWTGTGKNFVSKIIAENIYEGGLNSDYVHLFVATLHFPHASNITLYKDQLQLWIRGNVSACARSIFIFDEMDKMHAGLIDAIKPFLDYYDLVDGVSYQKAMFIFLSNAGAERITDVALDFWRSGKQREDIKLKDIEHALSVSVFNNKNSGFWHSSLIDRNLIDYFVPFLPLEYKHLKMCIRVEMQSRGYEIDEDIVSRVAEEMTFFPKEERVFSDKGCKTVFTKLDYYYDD

Row | Compound | composite z-score [1] | z-score [2] | z-score [3] | z-score [4] | z-score [5] | composite z-score [6] | composite z-score [7] | composite z-score (Torsin-1A (Homo sapiens) [8]) | composite z-score (Torsin-1A (Homo sapiens) [9]) | composite z-score [10]
1 | C=CCN(C(=O)C1N(CCOCCO)C(=O)C2C(C(=O)O)C3C=CC21O3)c1ccc(OC)cc1 (centres undefined) | -0.571 and -0.317 | -0.769 (inactive) and -0.89 (inactive) | 0.0762 (inactive) and 0.0838 (inactive) | 0.329 (inactive) and 0.463 (inactive) | 0.373 (inactive) and -0.121 (inactive) | -1.35 and -1.27 | -0.186 and -0.296 | -1.81 and -2.21 | -1.91 and -1.9 | -1.31 and -0.761
2 | CC(C)[Si]1(C(C)C)OCc2cc(C3CC3)nc(CCc3ccccc3)c21 | -0.106 and 0.243 | 0.412 (inactive) and -0.432 (inactive) | -0.37 (inactive) and 0.125 (inactive) | 0.0035 (inactive) and 0.148 (inactive) | -0.271 (inactive) and -0.0043 (inactive) | 0.0746 and 0.209 | -0.0986 and -0.205 | -0.483 and 0.207 | -1.29 and 0.401 | -0.447 and 0.221
3 | CCOC(=O)c1ccc(NC(=O)O[C@H]2[C@H](OC(=O)Nc3ccccc3)[C@@H](OC(=O)Nc3ccccc3)[C@@H](OC)O[C@@H]2CO)cc1 | 0.493 and 0.437 | -4.44 (inactive) and -4.14 (inactive) | 0.0469 (inactive) and -1.32 (inactive) | 1.55 (inactive) and -0.552 (inactive) | -1.38 (inactive) and -1.61 (inactive) | 1.64 and 0.53 | 0.333 and 0.0982 | 1.19 and 0.89 | 0.556 and 0.56 | 0.955 and 1.97
4 | COC(=O)C1=C(C)N(Cc2ccccc2)[C@]23O[C@](C(=O)OC)(C(=O)N2[C@@H]1c1ccccc1)[C@H]1C(=O)N(C)C(=O)[C@H]13 | 0.0757 and 0.142 | -1.01 (inactive) and -1.34 (inactive) | 0.225 (inactive) | 3.17 (inactive) and 0.019 (inactive) | -0.735 (inactive) and -1.7 (inactive) | 0.412 and 0.0225 | -0.278 and -0.179 | 0.314 and 0.263 | 0.691 and 0.524 | 0.548 and 0.736
5 | C=CCN(Cc1ccccc1)C(=O)C1N(c2c(Cl)cccc2CO)C(=O)C2C(C(=O)O)C3C=CC21O3 (centres undefined) | -0.597 and -1.05 | -0.634 (inactive) and -0.0943 (inactive) | -2.23 (inactive) and -0.0736 (inactive) | -0.619 (inactive) and -0.216 (inactive) | -1.1 (inactive) and 0.577 (inactive) | -1.38 and -2.19 | -0.182 and -0.364 | -0.986 and -1.77 | -1.2 and -1.14 | -0.796 and -0.69
6 | C=CCN(Cc1ccccc1)C(=O)C(c1cccs1)N(C(=O)/C=C\C(=O)O)c1c(Cl)cccc1CO (centres undefined) | -0.835 and -0.796 | -0.109 (inactive) and 0.446 (inactive) | -1.78 (inactive) and 0.911 (inactive) | -1.44 (inactive) and 0.191 (inactive) | -0.418 (inactive) and -0.107 (inactive) | -1.7 and -1.08 | -0.154 and -0.176 | -2.82 and -2.49 | 0.702 and -1.72 | -0.877 and -0.78
7 | CCOC(=O)C[C@H]1[C@H](OC(=O)c2ccccc2-c2ccccc2)[C@@H](NC(=O)Cc2ccc(OC)cc2)c2cc(OCCCO)ccc2N1C(=O)Cc1ccc(OC)cc1 | 0.18 and 0.0684 | -0.093 (inactive) and -0.267 (inactive) | 0.0825 (inactive) | 0.656 (inactive) and 0.671 (inactive) | -1.2 (inactive) and 0.454 (inactive) | 0.325 and -0.401 | 0.0082 and 0.109 | -0.0109 and -0.752 | 0.24 and 0.161 | 0.857 and -0.501
8 | CO[C@@H]1COC(=O)CC=C[C@H](C)COC(=O)[C@H](C)NC(=O)CC=C[C@H]1C | 0.144 | 0.178 (inactive) | 0.213 (inactive) | 1.24 (inactive) | -0.218 (inactive) | 0.477 | -0.208 | 0.919 | 1.16 | 1.19
9 | COC(=O)C1=C(C)N(Cc2ccccc2)C2=C(C(C)=O)C[C@@](O)(C(=O)OC)C(=O)N2[C@@H]1c1ccccc1 | 0.491 and 0.0879 | -0.451 (inactive) and -1.18 (inactive) | -2.16 (inactive) | 3.35 (inactive) and 4.53 (inactive) | -0.711 (inactive) and -0.239 (inactive) | -0.192 and -0.271 | 0.0212 and -0.0136 | 1.39 and 0.336 | 1.69 and -0.0069 | 1.74 and 0.806
10 | C=CCN(CCCC)C(=O)C1N(c2ccc(CCO)cc2)C(=O)C2C(C(=O)O)C3C=CC21O3 (centres undefined) | -0.612 and -0.135 | -0.544 (inactive) and -0.336 (inactive) | -0.353 (inactive) and -1.38 (inactive) | -0.224 (inactive) and 0.0524 (inactive) | -0.153 (inactive) and 0.323 (inactive) | -1.29 and -2.12 | -0.389 and -0.409 | -2.4 and -3.13 | -1.86 and -3.82 | -1.43 and -2.14
11 | C=CCN(C(=O)C1N(CCOCCO)C(=O)C2C(C(=O)O)C3C=CC21O3)C(C)(C)C (centres undefined) | -0.908 and -0.886 | -0.773 (inactive) and -0.325 (inactive) | -0.000915 (inactive) and -1.27 (inactive) | -0.627 (inactive) and 0.0605 (inactive) | -0.581 (inactive) and 0.0532 (inactive) | -0.875 and -0.873 | -0.179 and -0.319 | -1.93 and -2.63 | -2.59 and -1.82 | -0.783 and -1.34
12 | C[C@@H]1CC[C@H]2C(=O)N3[C@@H](CC[C@@H](C)[C@@H]3c3ccc(-c4ccco4)cc3)C(=O)N2[C@H]1c1ccc(-c2ccco2)cc1 | 0.178 and 0.544 | 0.234 (inactive) and 0.563 (inactive) | 0.598 (inactive) | -0.165 (inactive) and 0.651 (inactive) | 0.371 (inactive) and -0.248 (inactive) | 1.33 and 2.14 | 0.0006 and 0.0895 | 0.967 and 2.1 | 0.411 and 1.47 | 1.44 and 1.19
13 | COC(=O)[C@@]1(Cc2ccccc2)[C@H]2c3cc(C(=O)N(C)C)n(Cc4ccc(C)c(F)c4F)c3C[C@H]2CN1C(=O)c1ccccc1 | 0.0409 and 1.51 | -4.98 (inactive) and -3.53 (inactive) | -0.796 (inactive) and 0.655 (inactive) | 31.5 (active) and 0.972 (inactive) | 202 (active) and 0.38 (inactive) | 0.367 and 1.93 | 0.122 and 0.787 | 0.399 and 0.7 | 0.272 and 0.365 | -0.678 and -0.165
14 | CC(C)N1CC=CC23O[C@@H]4C=CCCOC(=O)C4[C@H]2C(=O)N(C(C)CO)[C@@H]3C1=O (some centres undefined) | 0.797 and -0.143 | -0.909 (inactive) and 0.0354 (inactive) | – | -0.631 (inactive) and -0.753 (inactive) | -0.0522 (inactive) and -0.428 (inactive) | -0.55 and 1.17 | -0.128 and -0.176 | 0.0687 and -0.403 | -0.0439 and 0.0427 | -0.0042 and -0.188
15 | C=CCN(C(=O)C(c1cccs1)N(C(=O)/C=C\C(=O)O)c1c(Cl)cccc1CO)c1ccc(OC)cc1 (centres undefined) | -0.57 and -0.644 | -0.266 (inactive) and 0.28 (inactive) | 0.894 (inactive) | -0.895 (inactive) and -0.346 (inactive) | -0.569 (inactive) and 0.595 (inactive) | -1.33 and -0.327 | -0.336 and -0.0209 | -2.86 and -0.746 | -1.96 and -2.42 | -1.64 and -0.676
16 | COC(=O)[C@H](C)NC(=O)CCC1CC(OC(=O)NCCc2ccc(F)cc2)CC2(CCCC(COC(=O)NCCCN3CCCC3=O)O2)O1 (some centres undefined) | 0.29 | -0.959 (inactive) | 0.0154 (inactive) | -0.704 (inactive) | 0.597 (inactive) | 0.953 | 0.117 | 0.273 | 0.268 | 1.07
17 | CC(C)OC(=O)C=C1C[C@@H](c2cccc(C(F)(F)F)c2)O[C@@H](c2cccc(C(F)(F)F)c2)O1 | 0.0895 and -0.51 | -0.53 (inactive) and -2.72 (inactive) | -0.539 (inactive) and 0.216 (inactive) | -0.284 (inactive) and 0.379 (inactive) | -0.126 (inactive) and 1.11 (inactive) | 0.0863 and 0.0717 | -0.0313 and -0.2 | 0.704 and 2.6 | 1.17 and 0.366 | -0.0088 and -0.758
18 | C[N+](C)(C)CCCCNC(=O)[C@@H]1C[C@@H]2C(=O)N[C@@H](CCCC[N+](C)(C)C)C(=O)N2[C@@H]1c1cccc(OCCO)c1 | 1.07 and 0.542 | -0.219 (inactive) and 0.0262 (inactive) | 0.78 (inactive) and -0.351 (inactive) | -0.264 (inactive) and 0.692 (inactive) | -1.09 (inactive) and -0.277 (inactive) | 0.0255 and -0.695 | -0.05 and -0.0413 | 2.06 and 0.536 | 2.17 and 1.72 | 2.31 and 2.25
19 | Cc1ccc(S(=O)(=O)N[C@@H]2COC(=O)CC=C[C@@H](C)[C@@H]3C=C[C@H](O)[C@@H](COC(=O)CC=C[C@H]2C)O3)cc1 | -0.0379 and -0.0821 | -0.0259 (inactive) and -3.11 (inactive) | -0.356 (inactive) and -2.59 (inactive) | -0.384 (inactive) and -0.478 (inactive) | -0.419 (inactive) and -0.201 (inactive) | -0.298 and 0.657 | -0.111 and -0.157 | 0.815 and 0.176 | 0.665 and 0.263 | 1.43 and 0.631

From PubChem BioAssay
